# From PubChem BioAssay
# Active and inactive are the calls of the source.
# Tests used:
# Albumin (Bos taurus) = Albumin (Bos taurus) (UniProt P02769); assay: bovine serum albumin binders on microarray, profiling panel, artefact control for SMM control protein annotation, biochemical, small-molecule microarray, Alexa647 label, 635/667 nm fluorescence (AID 1118); settings: BSA-A647 binding, fluorescence 635 nm, higher = more signal;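 further: score merges 667 nm emission intensity and signal-to-noise per printed compound spot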
# [1] = small-molecule microarray binders of probe aXIP, primary screen, biochemical, NeuroSMM set, 635/667 nm fluorescence (AID 1119); settings: higher = more signal, called active from +8 up or from −8 down;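 further: probe is the protein aXip251-270 applied at 1 µg/mL to compound-printed slides; binding of probe to printed compounds measured as 667 nm fluorescence plus signal to noise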
# [2] = small-molecule binders of probe aNOTCH3, primary screen, biochemical, small-molecule microarray, 635/667 nm fluorescence (AID 1120); settings: higher = more signal;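 further: probe is a biotin-tagged antibody raised against NOTCH3 rather than NOTCH3 protein; score merges spot fluorescence near 667 nm with spot signal to noise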
# [3] = small-molecule binders of probe aNOTCH2, primary screen, biochemical, small-molecule microarray, 635/667 nm fluorescence (AID 1121); settings: higher = more signal;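 further: score merges feature fluorescence read at 667 nm with its signal to noise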
# [4] = biological target: Carbonic anhydrase 2 (Homo sapiens) (UniProt P00918); assay: CAII small-molecule binders, profiling panel, biochemical, small-molecule microarray, Alexa647-labelled CAII (AID 1122); settings: CAII-A647 binding fluorescence, higher = more signal
# [5] = COS7 lysate on small-molecule microarray, probe aHis, 635 nm (AID 1123); settings: COS7 cell lysate, fluorescence, higher = more signal;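 further: z-score combines 667nm fluorescence intensity with signal-to-noise per printed compound spot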
# [6] = compound binding in COS7 lysate, probe aLAP1, primary screen, cell lysate, small-molecule microarray (AID 1124); settings: probe aLAP1, fluorescence, higher = more signal;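 further: lysate comes from COS7 cells expressing LAP1 and is applied at 0.3 µg/mL; score merges spot fluorescence near 667 nm with signal-to-noise over triplicate slides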
# Sam68 (KHDRBS1) = assay: Sam68 small-molecule binders, primary screen, biochemical, small-molecule microarray, 635 nm fluorescence (AID 1125); settings: small-molecule microarray binding, higher = more signal;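 further: score merges 667 nm channel intensity with signal to noise over triplicate slides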
# [7] = tested on: Chordin-like protein 2 (CHRDL2); assay: CHRDL2 small-molecule binders, primary screen, biochemical, small-molecule microarray, 635 nm fluorescence (AID 1126); settings: small-molecule microarray binding, fluorescence 635 nm; higher = more signal;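 further: printed compound slides probed with Chrdl2 protein at 4 µg/mL for 1 h at 4 C; score merges 667 nm emission intensity with signal to noise over three replicate slides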
# [8] = biological target: Concanavalin-A (Canavalia ensiformis) (UniProt P02866); assay: ConA small-molecule binders, primary screen, artefact control for SMM control protein annotation, biochemical, small-molecule microarray, Alexa647 label, 635 nm (AID 1127); settings: ConA-A647 binding fluorescence, higher = more signal;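 further: z combines 667 nm emission intensity with signal-to-noise across three replicate slides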
# [9] = anti-His antibody binders, primary screen, artefact control for SMM control protein annotation, biochemical, small-molecule microarray, 635 nm fluorescence (AID 1128); settings: anti-His Alexa647 antibody binding, higher = more signal;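 further: score merges feature fluorescence with signal-to-noise for each printed compound spot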
# [10] = tested on: Human papillomavirus type 1a E7 protein (residues 1-88); assay: HPV1a E7 small-molecule binders, primary screen, biochemical, small-molecule microarray, residues 1-88, 635 nm (AID 1129); settings: small-molecule microarray binding, fluorescence 635 nm; higher = more signal
# [11] = biological target: Focal adhesion kinase 1 (Homo sapiens) (UniProt Q05397); assay: small-molecule microarray binders of FAK, primary screen, biochemical, 635/667 nm fluorescence, BSA, DTT (AID 1130); settings: PTK2 binding, 635 nm fluorescence, higher = more signal;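 further: composite of spot emission at 667 nm and signal to noise over triplicate slides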
# [12] = tested on: Fibrinogen (Alexa647-labelled); assay: fibrinogen binders on compound microarrays, profiling panel, artefact control for SMM control-protein annotation, biochemical, small-molecule microarray, 635/667 nm fluorescence (AID 1131); settings: fibrinogen-A647 binding fluorescence, higher = more signal;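 further: z-score merges 667 nm fluorescence with per-spot signal-to-noise over triplicate slides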
# [13] = biological target: Follistatin (Homo sapiens) (UniProt P19883); assay: follistatin binders on small-molecule microarrays, primary screen, biochemical, small-molecule microarray, 635/667 nm fluorescence (AID 1132); settings: FST binding, 635 nm fluorescence, higher = more signal
# [14] = biological target: Fibroblast growth factor 2 (Homo sapiens) (UniProt P09038); assay: FGF2 binders on small-molecule microarrays, primary screen, biochemical, small-molecule microarray, 635/667 nm fluorescence (AID 1133); settings: small-molecule microarray binding, FGF2, fluorescence 635/667; higher = more signal
# [15] = mitochondrial membrane potential change in A549 cells, profiling panel, cell-based, JC-1 fluorescence, basal, 24 h, 100 nL (AID 1138); settings: higher = more signal;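 further: A549 lung adenocarcinoma cells under basal conditions with no added stimulus; test concentration not given here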
# Lefty1 = Lefty1 binders on small-molecule microarrays, primary screen, biochemical, small-molecule microarray, 635/667 nm fluorescence (AID 1139); settings: small-molecule microarray binding, fluorescence 635/667; higher = more signal
# [16] = tested on: wheat germ agglutinin (Triticum aestivum), Alexa647-labelled; assay: wheat germ agglutinin binders on compound microarrays, profiling panel, artefact control for SMM control-protein annotation, biochemical, small-molecule microarray, 635/667 nm fluorescence (AID 1140); settings: WGA-A647 binding, 635 nm fluorescence, higher = more signal;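 further: score merges 667 nm feature emission with signal to noise over triplicate slides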
# [17] = biological target: Luciferin 4-monooxygenase (Photinus pyralis) (UniProt P08659); assay: firefly luciferase enzyme inhibitors, primary screen, biochemical, luminescence, purified enzyme, 2006 set (AID 1141); settings: SteadyGlo luminescence, 30 min, higher = more signal, called active from +8 up or from −8 down;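 further: cell-free assay with purified firefly luciferase at 100 ng per well in PBS; test concentration not given here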
# Luciferin 4-monooxygenase (Photinus pyralis), sequence (P08659 whole entry, looked up): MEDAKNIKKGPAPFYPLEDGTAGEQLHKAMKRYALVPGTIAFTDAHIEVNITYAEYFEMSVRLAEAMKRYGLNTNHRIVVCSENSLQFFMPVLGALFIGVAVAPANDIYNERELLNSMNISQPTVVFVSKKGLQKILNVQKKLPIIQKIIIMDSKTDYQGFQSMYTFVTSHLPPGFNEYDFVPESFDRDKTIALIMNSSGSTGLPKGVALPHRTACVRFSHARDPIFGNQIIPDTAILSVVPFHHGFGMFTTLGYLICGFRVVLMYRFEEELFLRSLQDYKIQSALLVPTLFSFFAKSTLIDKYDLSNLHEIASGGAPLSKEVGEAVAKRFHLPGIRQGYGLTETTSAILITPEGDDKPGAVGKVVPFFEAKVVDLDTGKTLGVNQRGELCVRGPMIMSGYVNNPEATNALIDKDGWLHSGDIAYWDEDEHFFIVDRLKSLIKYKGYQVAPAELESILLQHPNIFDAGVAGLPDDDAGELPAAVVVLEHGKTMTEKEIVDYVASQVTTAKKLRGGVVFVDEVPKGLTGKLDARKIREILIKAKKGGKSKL
# Albumin (Bos taurus), sequence (P02769 whole entry, looked up): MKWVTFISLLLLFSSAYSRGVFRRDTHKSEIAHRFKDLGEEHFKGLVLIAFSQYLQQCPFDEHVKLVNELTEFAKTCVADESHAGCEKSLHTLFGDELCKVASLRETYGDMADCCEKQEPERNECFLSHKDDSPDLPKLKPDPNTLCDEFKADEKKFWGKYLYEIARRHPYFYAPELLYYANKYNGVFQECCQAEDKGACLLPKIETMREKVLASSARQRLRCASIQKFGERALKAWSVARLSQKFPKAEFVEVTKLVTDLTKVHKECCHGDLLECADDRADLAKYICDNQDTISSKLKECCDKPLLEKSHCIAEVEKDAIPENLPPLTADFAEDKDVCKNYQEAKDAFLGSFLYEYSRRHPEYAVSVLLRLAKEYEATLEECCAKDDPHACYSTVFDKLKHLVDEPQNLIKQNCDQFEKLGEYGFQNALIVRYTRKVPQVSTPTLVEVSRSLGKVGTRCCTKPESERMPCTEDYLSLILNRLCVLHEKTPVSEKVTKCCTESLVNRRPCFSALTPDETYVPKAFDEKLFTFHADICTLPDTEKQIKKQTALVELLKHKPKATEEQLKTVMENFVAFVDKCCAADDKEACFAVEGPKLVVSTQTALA
# Focal adhesion kinase 1 (Homo sapiens), sequence (Q05397 whole entry, looked up): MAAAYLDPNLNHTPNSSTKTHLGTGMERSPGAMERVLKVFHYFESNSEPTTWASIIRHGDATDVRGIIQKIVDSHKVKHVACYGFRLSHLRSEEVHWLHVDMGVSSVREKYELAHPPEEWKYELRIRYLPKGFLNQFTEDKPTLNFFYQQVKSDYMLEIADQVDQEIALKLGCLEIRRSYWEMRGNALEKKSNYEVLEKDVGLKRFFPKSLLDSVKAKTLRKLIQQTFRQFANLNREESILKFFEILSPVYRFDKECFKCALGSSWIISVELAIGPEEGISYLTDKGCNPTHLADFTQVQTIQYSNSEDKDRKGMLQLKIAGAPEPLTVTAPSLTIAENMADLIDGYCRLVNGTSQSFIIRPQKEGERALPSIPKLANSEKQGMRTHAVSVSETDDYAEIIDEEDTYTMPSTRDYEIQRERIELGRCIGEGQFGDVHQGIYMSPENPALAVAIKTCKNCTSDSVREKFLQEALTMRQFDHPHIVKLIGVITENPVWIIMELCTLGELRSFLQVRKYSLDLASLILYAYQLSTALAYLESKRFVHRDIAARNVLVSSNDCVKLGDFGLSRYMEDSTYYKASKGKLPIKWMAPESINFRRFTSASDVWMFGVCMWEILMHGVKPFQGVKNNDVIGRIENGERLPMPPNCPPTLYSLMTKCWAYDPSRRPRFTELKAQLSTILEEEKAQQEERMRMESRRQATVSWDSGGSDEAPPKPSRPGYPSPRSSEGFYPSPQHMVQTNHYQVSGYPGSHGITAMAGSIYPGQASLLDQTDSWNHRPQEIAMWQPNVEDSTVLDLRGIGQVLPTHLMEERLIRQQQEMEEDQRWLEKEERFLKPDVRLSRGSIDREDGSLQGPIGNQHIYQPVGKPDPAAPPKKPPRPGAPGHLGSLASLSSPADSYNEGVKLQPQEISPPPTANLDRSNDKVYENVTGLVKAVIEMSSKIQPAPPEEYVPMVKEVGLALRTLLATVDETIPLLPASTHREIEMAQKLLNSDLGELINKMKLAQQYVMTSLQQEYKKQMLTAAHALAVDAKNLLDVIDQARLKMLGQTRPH
# Follistatin (Homo sapiens), sequence (P19883 whole entry, looked up): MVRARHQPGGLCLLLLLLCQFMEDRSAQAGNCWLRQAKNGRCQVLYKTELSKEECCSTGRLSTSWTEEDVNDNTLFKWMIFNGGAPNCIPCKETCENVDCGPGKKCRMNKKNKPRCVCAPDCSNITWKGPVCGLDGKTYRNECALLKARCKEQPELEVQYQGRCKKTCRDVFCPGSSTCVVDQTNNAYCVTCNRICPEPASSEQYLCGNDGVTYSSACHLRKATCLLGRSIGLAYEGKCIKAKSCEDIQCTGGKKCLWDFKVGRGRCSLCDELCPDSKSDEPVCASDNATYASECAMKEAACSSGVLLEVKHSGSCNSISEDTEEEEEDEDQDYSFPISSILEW
# Concanavalin-A (Canavalia ensiformis), sequence (P02866 whole entry, looked up): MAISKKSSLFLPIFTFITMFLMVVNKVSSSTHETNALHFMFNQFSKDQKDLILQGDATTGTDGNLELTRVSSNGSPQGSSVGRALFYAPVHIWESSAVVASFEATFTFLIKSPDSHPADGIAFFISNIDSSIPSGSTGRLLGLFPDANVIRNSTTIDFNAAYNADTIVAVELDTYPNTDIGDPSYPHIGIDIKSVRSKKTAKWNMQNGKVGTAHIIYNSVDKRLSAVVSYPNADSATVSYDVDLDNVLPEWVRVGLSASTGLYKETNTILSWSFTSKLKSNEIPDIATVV
# Fibroblast growth factor 2 (Homo sapiens), sequence (P09038 whole entry, looked up): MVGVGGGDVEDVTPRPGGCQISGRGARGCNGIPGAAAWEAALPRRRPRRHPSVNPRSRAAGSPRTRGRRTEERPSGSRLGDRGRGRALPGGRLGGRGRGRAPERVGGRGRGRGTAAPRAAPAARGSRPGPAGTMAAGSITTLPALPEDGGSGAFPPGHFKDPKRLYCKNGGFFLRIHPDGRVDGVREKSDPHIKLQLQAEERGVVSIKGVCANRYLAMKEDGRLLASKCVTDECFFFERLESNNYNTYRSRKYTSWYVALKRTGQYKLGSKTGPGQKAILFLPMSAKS
SMILES,composite z-score (Albumin (Bos taurus)),composite Z-score [1],composite z-score [2],composite z-score [3],composite z-score [4],composite z-score [5],composite z-score [6],composite z-score (Sam68 (KHDRBS1)),composite z-score [7],composite z-score [8],composite z-score [9],composite z-score [10],composite z-score [11],composite z-score [12],composite z-score [13],composite z-score [14],z-score [15],composite z-score (Lefty1),composite z-score [16],z-score [17]
O=C1OCCC=C[C@H]2OC34C=CCN(Cc5ccccc5)C(=O)[C@H]3N(CCCCCCO)C(=O)[C@@H]4C12 (stereo not given in full),-0.0045,0.0421 (inactive),-0.241,-0.171,0.898,1.2,0.0054,0.409,-1.02,-0.745,0.0899,-0.374,-0.574,-0.873,-0.0109,-1.02,0.544,0.798,-0.828,0.467 (inactive)
CC(C)CNC(=O)[C@@]1(c2ccc([N+](=O)[O-])cc2)CC(=O)N(CC23CC4CC(CC(C4)C2)C3)[C@@H]1c1ccc(CO)cc1I,-0.0275,0.493 (inactive),0.54,-0.0001,0.259,2.03,0.451,1.32,0.499,0.974,1.33,1.14,0.775,0.635,1.39,1.31,1.12,1.12,0.352,-0.447 (inactive)
CCOC(=O)C[C@H]1[C@H](OC(=O)c2ccc(-c3ccccc3)cc2)[C@@H](NC(=O)c2ccc(-c3ccccc3)cc2)c2cc(OCCCO)ccc2N1C(=O)Cc1ccc(OC)cc1,0.225,-0.576 (inactive),-0.0146,-0.125,-0.0968,0.589,-0.002,-0.316,-0.15,0.363,0.296,0.226,0.315,0.656,0.13,-0.167,0.322,-0.245,-0.0591,0.735 (inactive)
COCCOC(=O)N1C(=O)[C@@]2(c3cc(C#CC4=CCCCC4)ccc31)[C@H](C(=O)NC[C@H](O)c1ccccc1)[C@H]1C(=O)O[C@H](c3ccccc3)[C@H](c3ccccc3)N1[C@@H]2c1ccc(O)cc1,0.112,0.0886 (inactive),0.184,0.103,0.521,0.824,0.992,1.29,1.12,1,0.0524,1.19,0.703,0.86,1.32,1.32,-1.23,0.861,0.845,-1.31 (inactive)
CC(C)N1C(=O)C[C@@](C(=O)NCc2ccccc2)(c2ccc([N+](=O)[O-])cc2)[C@H]1c1ccc(CO)cc1,0.467,0.0119 (inactive),-0.186,-0.0617,0.702,2.37,0.506,1.31,-0.791,-0.0974,2.58,1,0.159,-0.511,0.692,0.118,0.316,0.119,0.549,0.982 (inactive)
COc1ccc([Si](C)(C)[C@@H]2[C@@H](CC(=O)N3CCC[C@H]3CO)O[C@]3(C(=O)N(C)c4c(Br)cc(C)cc43)[C@H]2C)cc1,0.588,0.306 (inactive),0.0674,-0.175,0.292,1.15,0.461,1.3,0.872,1.07,0.437,1.15,0.393,0.935,1.17,0.987,0.66,1.19,0.0832,-0.297 (inactive)
COc1cc(C(O)C2C=CC3C(=O)N(c4ccccc4)C(=O)C3N2Nc2ccc(C#N)cc2)cc(OC)c1OC (stereo not given),1.01,0.0402 (inactive),0.178,0.135,0.883,3.23,1.26,1.32,-1.05,1.21,2.58,1.31,1.04,1.11,1.02,0.0977,0.142,-0.0667,1.51,0.282 (inactive)
CCOC(=O)C[C@H]1[C@H](OC(=O)c2ccc(C(=O)c3ccccc3)cc2)[C@@H](NC(=O)C2CCCCC2)c2cc(OCCCO)ccc2N1C(=O)c1ccccc1,0.473,0.599 (inactive),0.369,-0.132,0.159,1.54,0.297,1.31,-0.047,0.799,0.447,0.881,0.211,0.636,0.27,0.0816,2.14,0.166,0.203,-0.46 (inactive)
Cc1ccc(S[C@]2(C(=O)NC3CC3)CC(=O)N(Cc3ccccc3)[C@@H]2c2ccc(CO)cc2)cc1,0.391,0.225 (inactive),-0.284,0.125,0.27,2.78,0.677,-0.664,-1.49,-0.788,0.116,-0.663,-0.526,-0.816,-0.432,-0.596,0.424,-0.663,0.222,-0.585 (inactive)
[N-]=[N+]=NCc1ccccc1C[C@]1(C(=O)NCC(O)CO)N=C(c2ccc(OCCCO)cc2)O[C@H]1c1ccccc1N=[N+]=[N-] (stereo not given in full),0.675,0.529 (inactive),0.254,-0.0059,0.652,1.57,0.0131,0.283,-0.44,0.565,2.99,1.12,1.66,0.188,-0.181,-0.189,1.63,-0.923,0.541,-6.49 (inactive)
COc1ccc(C#Cc2ccc3c(c2)[C@]2(C(=O)N3)[C@H](C(=O)NC[C@H](O)c3ccccc3)[C@H]3C(=O)O[C@H](c4ccccc4)[C@H](c4ccccc4)N3[C@@H]2c2ccccc2OCCO)cc1,0.566,0.29 (inactive),0.175,-0.0157,0.575,1.8,1.03,1.29,0.469,1.14,1.05,1.19,0.686,0.844,1.09,0.604,-1.79,1.42,0.855,-0.361 (inactive)
